The results in this text go back to PubChem BioAssay (NCATS).

The target in assay [1] is Glucocorticoid receptor (Homo sapiens) (UniProt P04150). In words: qHTS assay for small molecule agonists of glucocorticoid receptor signaling (AID 588532; active = well fitted curve in the direction sought with a large enough effect in the signal ratio, with a control signal flat; the % refers to the signal ratio;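 note: 100% = dexamethasone at 0.1 µM and 0% = DMSO only wells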). The settings on record: HeLa MMTV-bla, beta-lactamase ratio, agonist, 18 h; activation: stronger effect = higher value, percent of dexamethasone control, DMSO zero. Put shortly:
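MMTV-bla HeLa, beta-lactamase reporter; medium with 1% charcoal/dextran-stripped FBS; cpds up to 92 uM, 18 h, 37 C; CCF4 readout 460/530 nm; Hill fit → EC50, efficacy vs 0.1 uM dexamethasone = 100%.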

For assay [2], the target named is Peroxisome proliferator-activated receptor delta (Homo sapiens) (UniProt Q03181). Kind of assay: qHTS assay for small molecule agonists of peroxisome proliferator-activated receptor delta signaling (AID 588534).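 Note: 0% = DMSO basal wells and 100% = positive control agonist at 10 µM.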 Put shortly:
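EC50 and efficacy values derive from Hill fits of a concentration series in a beta-lactamase reporter cell assay. Exposure is 18 hrs at 37 C, with CCF4 fluorescence as the readout.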
A general note: In qHTS, concentration-response curves come from the screen itself.

Assay [3] in a line: qHTS assay for small molecule antagonists of peroxisome proliferator-activated receptor delta signaling (AID 588535).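 Note: cells co-treated with a PPAR-delta agonist as stimulator during compound exposure.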 Particulars: HEK293T PPARd-UAS-bla, beta-lactamase FRET ratio, 18 h; 460 nm channel. Put shortly:
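Compounds tested in titration on PPAR-delta-UAS-bla HEK293T cells grown in charcoal/dextran-stripped serum (2%); beta-lactamase activity read via CCF4 emission at 460 and 530 nm.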

Assay [4] has as its target Peroxisome proliferator-activated receptor gamma (Homo sapiens) (UniProt P37231). In words: qHTS assay for small molecule agonists of peroxisome proliferator-activated receptor gamma signaling (AID 588536; active = well fitted curve in the direction sought with a large enough effect in the signal ratio, with a control signal flat, not every such curve was filed as active; the % refers to the signal ratio;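 note: 0% = DMSO basal wells and 100% = rosiglitazone at 2 µM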). Put shortly: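 Beta-lactamase reporter read-out: CCF4 fluorescence (ex 405, em 460/530 nm) after 2 h at RT. HEK293 GeneBLAzer cells were treated for 16 h at 37 C. Hill fits gave EC50 and efficacy versus 2 uM rosiglitazone (100%) and DMSO (0%).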

Assay [5] has the same target. In words: qHTS assay for small molecule antagonists of peroxisome proliferator-activated receptor gamma signaling (AID 588537; active = well fitted inhibition curve with a large enough effect in the signal ratio, with a control signal flat, not every such curve was filed as active; the % refers to the signal ratio;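 note: reporter cells co-stimulated with 50 nM rosiglitazone agonist during compound treatment; % of control where 0% means no effect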). Put shortly: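 HEK293 cells, PPAR-gamma-UAS-bla, 3000/well. Pre-incubation 6-6.5 h, 37 C. Compound titration with rosiglitazone 50 nM final, 16 h. CCF4 dye, 2 h RT, dual-emission fluorescence.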
Assay [6] concerns the target Vitamin D3 receptor (Homo sapiens) (UniProt P11473). In words: qHTS assay for small molecule antagonists of vitamin D receptor signaling (AID 588541).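 Note: receptor activated by calcitriol during compound treatment; series mostly up to about 77 µM; % is set by controls: 0 for no effect and ±100 for the full control effect.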 Put shortly:
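VDR-UAS-bla HEK293T cells (2000/well, 2% charcoal-stripped FBS) were treated with titrated compounds plus 1-alpha,25-dihydroxyvitamin D3 (50 nM or 3 nM final) for 16 h at 37 C. CCF4 beta-lactamase fluorescence was read; Hill fits gave IC50.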

The target is the same in assay [7]. Kind of assay: qHTS assay for small molecule agonists of vitamin D receptor signaling (AID 588543).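 Note: 0% = DMSO basal and 100% = reference agonist control.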 Put shortly:
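Measured: β-lactamase reporter activity (CCF4, 405 nm excitation, 460/530 nm emission) in HEK293T VDR-UAS-bla cells after 16 h compound exposure at 37 °C. Normalization against 50 nM 1α,25-dihydroxyvitamin D3 and DMSO; Hill-fit EC50.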

Assay [8] addresses Retinoic acid receptor RXR-alpha (Homo sapiens) (UniProt P19793). Kind of assay: qHTS assay for small molecule agonists of retinoid X receptor alpha signaling (AID 588544).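 Note: 0% = DMSO basal wells and 100% = reference agonist.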
Assay [9] deals with Thyroid hormone receptor beta (Homo sapiens) (UniProt P10828). Kind of assay: qHTS assay for small molecule agonists of thyroid hormone receptor beta signaling (AID 588545).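 Note: 0% = DMSO only and 100% = 10 nM T3.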 Put shortly:
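Beta-lactamase reporter activity under TR response element control is measured in HEK 293 cells after 18 hrs compound exposure. Signal is ratiometric CCF4 fluorescence, 460/530 nm.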

Assay [10] can be described thus: qHTS assay for small molecule antagonists of retinoid X receptor alpha signaling (AID 588546; active = well fitted inhibition curve with a large enough effect in the signal ratio, with a control signal flat, not every such curve was filed as active; the % refers to the signal ratio;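 note: cells stimulated with 9-cis-retinoic acid as agonist; % is set by controls: 0 for no effect and ±100 for the full control effect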). Particulars: HEK293T RXRa-UAS-bla, beta-lactamase ratio, antagonist mode; measured here: W530 green channel, cytotoxicity proxy. Put shortly: (§1)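 Beta-lactamase reporter inhibition, read as CCF4 fluorescence ratio (ex 405, em 460/530 nm) after 2 h at RT. HEK293T UAS-bla cells, 2500/well, were stimulated with 9-cis-RA at 500 or 100 nM final alongside test compound for 18 h at 37 C.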

Assay [11] concerns the target Retinoic acid receptor RXR-alpha (Homo sapiens) (UniProt P19793). The assay is described as above. The settings on record: HEK293T RXRa-UAS-bla, beta-lactamase ratio, antagonist mode. Put shortly:
as §1

Assay [12] deals with Thyroid hormone receptor beta (Homo sapiens) (UniProt P10828). Kind of assay: qHTS assay for small molecule antagonists of thyroid hormone receptor beta signaling (AID 588547; active = well fitted inhibition curve with a large enough effect in the signal ratio, with a control signal flat, not every such curve was filed as active; the % refers to the signal ratio; note: potency is the fitted concentration of half-maximal effect;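 for activity change % (negative = inhibition): cells stimulated with 0.4 nM T3 agonist during compound exposure; series mostly up to about 77 µM; % is set by controls: 0 for no effect and ±100 for the full control effect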). Particulars: TR-UAS-bla HEK293, beta-lactamase ratio, antagonist mode, 18 h. Put shortly: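 TR-UAS-bla GripTite HEK293 cells in 2% charcoal/dextran FBS medium were preincubated 4 h at 37 C, given compound (0.59 nM to 92 uM) plus 0.4 nM T3 (final) for 18 h, then CCF4 for 2 h at RT; Hill fit gave IC50.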
Chain of Thyroid hormone receptor beta (Homo sapiens) (P10828 whole entry, looked up): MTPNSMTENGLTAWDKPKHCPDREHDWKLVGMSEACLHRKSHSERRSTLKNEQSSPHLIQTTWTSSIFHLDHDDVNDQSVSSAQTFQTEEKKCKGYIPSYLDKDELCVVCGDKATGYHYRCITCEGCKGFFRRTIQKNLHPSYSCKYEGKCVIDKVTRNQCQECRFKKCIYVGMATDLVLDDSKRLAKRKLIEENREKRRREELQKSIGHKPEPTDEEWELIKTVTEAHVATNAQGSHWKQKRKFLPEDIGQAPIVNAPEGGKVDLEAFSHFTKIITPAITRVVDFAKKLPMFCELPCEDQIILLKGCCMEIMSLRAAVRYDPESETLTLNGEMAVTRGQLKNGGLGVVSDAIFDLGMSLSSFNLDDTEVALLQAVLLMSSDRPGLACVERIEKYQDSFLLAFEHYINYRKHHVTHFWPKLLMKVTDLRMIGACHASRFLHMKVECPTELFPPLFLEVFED

Assay [13] is described as follows: qHTS assay for small molecule activators of the p53 signaling pathway (AID 651743; active = well fitted activation curve with a large enough effect in the signal ratio, not every such curve was filed as active; the % refers to the signal ratio; note: series mostly up to about 92 µM; % of control where 0% means no effect). The settings on record: HCT-116 p53RE-bla, beta-lactamase FRET ratio, 16 h; activation: stronger effect = higher value. Put shortly:
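Here HCT-116 cells with an integrated p53-responsive beta-lactamase gene were incubated with compounds (16 hours, 37 C) after a 5-hour plating period; beta-lactamase activity was detected as fluorescence intensity via B/G FRET substrate.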

Assay [14] has as its target Peroxisome proliferator-activated receptor alpha (Homo sapiens) (UniProt Q07869). In words: qHTS assay for small molecule agonists of the peroxisome proliferator-activated receptor alpha (PPARalpha) signaling pathway (AID 651778; active = well fitted curve in the direction sought with a large enough effect; an effect the other way counts as inactive or inconclusive; note: % of control where 0% means no effect). The settings on record: PathHunter PPARalpha complementation, chemiluminescence, 6 h; max response: stronger effect = higher value. Put shortly: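 Cells plated at 2,000/well and held overnight at 37 C, 5% CO2, then compound added by pin tool for 6 hr; after PathHunter detection reagent and 60 min at room temperature, chemiluminescence from enzyme complementation was read.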

Assay [15] can be described thus: qHTS assay for small molecule agonists of the antioxidant response element (ARE) signaling pathway measured by Nrf2-dependant transcriptional activity (AID 720636; active = well fitted curve in the direction sought with a large enough effect in the repeat runs; an effect the other way counts as inactive or inconclusive;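 note: HepG2 cells with an ARE-driven luciferase reporter; % of control where 0% means no effect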). Put shortly: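 Attachment 6 hr at 37 C, then compound versus DMSO vehicle for 16 hr in ARE-luc HepG2 cells (1% dialyzed FBS); luminescence recorded 30 min after ONE-Glo addition at room temperature.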

Assay [16] is described as follows: qHTS assay for small molecule agonists of the antioxidant response element (ARE) signaling pathway measured by Nrf2-dependant transcriptional activity - cell viability counter screen (AID 720653; active = well fitted curve in the direction sought with a large enough effect in the repeat runs; an effect the other way counts as inactive or inconclusive; note: % is set by controls: 0 for no effect and ±100 for the full control effect). The settings on record: ARE-bla HepG2 viability, CellTiter-Glo ATP luminescence, 16 h; max response: stronger effect = lower value. Put shortly: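 ARE-bla HepG2 cells (2,000/well) rested 5 hrs at 37C/5% CO2, then exposed to compounds in DMSO for 16 hrs. Viability was read in the same wells as intracellular ATP by luminescence, 30 min at room temperature after reagent addition.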

A short description of assay [17]: qHTS assay for cell viability of HEK293 cells (AID 743288; active = well fitted curve in the direction sought with a large enough effect; an effect the other way counts as inactive or inconclusive; note: % is set by controls: 0 for no effect and ±100 for the full control effect; nearly all actives have a fitted effect of over 50% in size). Particulars: ATP luminescence (CellTiter-Glo), 18 h; max response: stronger effect = lower value. Put shortly: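 HEK293, 18 h, 37 C, ATP luminescence. Cells at 2,000/well were allowed at least 5 h to settle before dosing; CellTiter-Glo developed 30 min at RT.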
The nature of assay [18]: qHTS assay for cell viability of the p53RE-bla HCT-116 cell line (AID 743292; active = well fitted curve in the direction sought with a large enough effect; an effect the other way counts as inactive or inconclusive; note: % is set by controls: 0 for no effect and ±100 for the full control effect; nearly all actives have a fitted effect of over 55% in size). Put shortly: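 Compound-exposed HCT-116 (p53RE-bla) cells, 4,000 per well, were kept 16 h at 37 C following a 5 h preincubation. Cell number was estimated from total ATP by CellTiter-Glo luminescence read after 30 min at room temperature.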
Assay [19] deals with Nuclear receptor subfamily 1 group I member 2 (Rattus norvegicus) (UniProt Q9R1A7). In words: qHTS assay for small molecule activators of the rat pregnane X receptor (rPXR) signaling pathway (AID 651751; call rule not given here; note: 0% is about no effect). The settings on record: rPXR reporter cells, luciferase (One-Glo), 24 h.
Chain of Nuclear receptor subfamily 1 group I member 2 (Rattus norvegicus) (Q9R1A7 whole entry, looked up): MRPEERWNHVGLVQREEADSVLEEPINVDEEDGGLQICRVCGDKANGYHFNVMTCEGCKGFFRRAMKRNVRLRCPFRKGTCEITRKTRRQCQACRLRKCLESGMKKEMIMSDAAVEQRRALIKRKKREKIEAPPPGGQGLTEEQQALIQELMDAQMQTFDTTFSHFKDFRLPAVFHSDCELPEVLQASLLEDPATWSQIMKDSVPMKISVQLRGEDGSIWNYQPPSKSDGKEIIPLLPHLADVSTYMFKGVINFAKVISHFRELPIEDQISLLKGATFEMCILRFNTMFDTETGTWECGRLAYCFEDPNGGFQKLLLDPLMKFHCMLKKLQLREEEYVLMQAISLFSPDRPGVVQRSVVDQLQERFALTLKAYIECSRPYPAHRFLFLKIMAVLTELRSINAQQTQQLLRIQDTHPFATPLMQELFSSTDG
Assay [20] is described as follows: qHTS assay for environmental chemicals that activate the Aryl hydrocarbon Receptor (AhR) signaling pathway (AID 651777; active = well fitted curve in the direction sought with a large enough effect; an effect the other way counts as inactive or inconclusive; note: % of control where 0% means no effect; nearly all actives have a fitted effect of over 15% in size). Particulars: 1A2-DRE human hepatoma cells, luciferase, 24 h; activation: stronger effect = higher value. Put shortly:
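Concentration–response screening used 1,200 1A2-DRE cells per well, 24 hr compound exposure (37 C, 5% CO2), and One-Glo luminescence as the AhR-driven CYP1A2 reporter signal.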

Inconclusive results are not listed. Active and inactive are the calls of the source. Unless noted, calls come from the whole dose curve.

Chain of Vitamin D3 receptor (Homo sapiens) (P11473 whole entry, looked up): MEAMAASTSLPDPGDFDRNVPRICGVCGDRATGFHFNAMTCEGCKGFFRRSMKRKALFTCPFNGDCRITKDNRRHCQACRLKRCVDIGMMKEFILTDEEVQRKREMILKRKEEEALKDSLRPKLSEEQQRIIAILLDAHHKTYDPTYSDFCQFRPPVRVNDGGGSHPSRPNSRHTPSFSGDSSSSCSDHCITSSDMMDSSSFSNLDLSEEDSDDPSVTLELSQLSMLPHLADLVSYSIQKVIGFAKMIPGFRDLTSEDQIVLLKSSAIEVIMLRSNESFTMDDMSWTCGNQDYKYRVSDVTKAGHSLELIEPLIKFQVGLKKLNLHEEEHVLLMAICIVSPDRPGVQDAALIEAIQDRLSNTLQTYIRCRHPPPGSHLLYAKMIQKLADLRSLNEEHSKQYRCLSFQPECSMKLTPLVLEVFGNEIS
Chain of Glucocorticoid receptor (Homo sapiens) (P04150 whole entry, looked up): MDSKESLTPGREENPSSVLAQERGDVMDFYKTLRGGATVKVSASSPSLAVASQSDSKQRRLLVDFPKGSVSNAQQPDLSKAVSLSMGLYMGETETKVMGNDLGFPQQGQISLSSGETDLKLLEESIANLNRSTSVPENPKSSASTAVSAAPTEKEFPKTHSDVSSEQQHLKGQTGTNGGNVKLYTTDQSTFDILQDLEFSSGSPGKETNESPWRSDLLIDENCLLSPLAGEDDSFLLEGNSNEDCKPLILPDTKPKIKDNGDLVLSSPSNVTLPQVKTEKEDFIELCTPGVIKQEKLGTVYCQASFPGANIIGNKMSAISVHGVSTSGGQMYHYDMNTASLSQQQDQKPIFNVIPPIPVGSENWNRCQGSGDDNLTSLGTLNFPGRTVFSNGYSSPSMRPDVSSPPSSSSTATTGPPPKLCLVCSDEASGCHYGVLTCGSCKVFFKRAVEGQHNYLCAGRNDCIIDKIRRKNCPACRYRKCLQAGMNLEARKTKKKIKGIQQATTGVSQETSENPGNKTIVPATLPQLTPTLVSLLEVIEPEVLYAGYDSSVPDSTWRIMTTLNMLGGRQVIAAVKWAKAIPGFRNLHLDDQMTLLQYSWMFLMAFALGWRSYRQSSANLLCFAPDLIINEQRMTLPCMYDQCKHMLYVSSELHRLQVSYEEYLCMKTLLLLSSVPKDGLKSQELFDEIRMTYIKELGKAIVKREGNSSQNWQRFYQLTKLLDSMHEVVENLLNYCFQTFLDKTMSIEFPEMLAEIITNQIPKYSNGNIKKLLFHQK
Chain of Retinoic acid receptor RXR-alpha (Homo sapiens) (P19793 whole entry, looked up): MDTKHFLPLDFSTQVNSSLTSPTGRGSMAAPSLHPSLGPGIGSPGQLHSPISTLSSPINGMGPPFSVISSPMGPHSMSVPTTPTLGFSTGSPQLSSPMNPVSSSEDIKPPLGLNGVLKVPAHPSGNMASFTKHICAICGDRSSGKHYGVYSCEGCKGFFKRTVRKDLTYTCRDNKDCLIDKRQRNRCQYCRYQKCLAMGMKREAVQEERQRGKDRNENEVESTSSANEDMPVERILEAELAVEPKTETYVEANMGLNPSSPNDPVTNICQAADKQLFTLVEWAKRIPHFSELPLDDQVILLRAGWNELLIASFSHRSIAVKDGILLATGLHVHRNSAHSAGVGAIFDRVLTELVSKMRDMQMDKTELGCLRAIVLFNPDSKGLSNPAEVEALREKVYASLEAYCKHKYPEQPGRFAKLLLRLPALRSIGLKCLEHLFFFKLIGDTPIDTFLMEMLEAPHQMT
Chain of Peroxisome proliferator-activated receptor gamma (Homo sapiens) (P37231 whole entry, looked up): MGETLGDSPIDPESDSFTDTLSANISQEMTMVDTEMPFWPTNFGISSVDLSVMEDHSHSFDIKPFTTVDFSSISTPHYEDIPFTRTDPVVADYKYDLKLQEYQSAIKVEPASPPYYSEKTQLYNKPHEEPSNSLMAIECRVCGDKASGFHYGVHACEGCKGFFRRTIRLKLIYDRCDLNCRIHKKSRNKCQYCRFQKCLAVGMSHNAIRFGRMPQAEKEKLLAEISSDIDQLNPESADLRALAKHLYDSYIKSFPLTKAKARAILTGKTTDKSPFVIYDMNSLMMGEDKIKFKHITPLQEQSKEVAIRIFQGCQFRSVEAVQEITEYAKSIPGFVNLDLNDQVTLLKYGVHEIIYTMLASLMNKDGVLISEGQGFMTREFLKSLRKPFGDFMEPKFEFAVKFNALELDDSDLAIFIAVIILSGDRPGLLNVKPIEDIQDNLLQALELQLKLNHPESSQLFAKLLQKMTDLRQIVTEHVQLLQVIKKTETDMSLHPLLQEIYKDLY
Chain of Peroxisome proliferator-activated receptor delta (Homo sapiens) (Q03181 whole entry, looked up): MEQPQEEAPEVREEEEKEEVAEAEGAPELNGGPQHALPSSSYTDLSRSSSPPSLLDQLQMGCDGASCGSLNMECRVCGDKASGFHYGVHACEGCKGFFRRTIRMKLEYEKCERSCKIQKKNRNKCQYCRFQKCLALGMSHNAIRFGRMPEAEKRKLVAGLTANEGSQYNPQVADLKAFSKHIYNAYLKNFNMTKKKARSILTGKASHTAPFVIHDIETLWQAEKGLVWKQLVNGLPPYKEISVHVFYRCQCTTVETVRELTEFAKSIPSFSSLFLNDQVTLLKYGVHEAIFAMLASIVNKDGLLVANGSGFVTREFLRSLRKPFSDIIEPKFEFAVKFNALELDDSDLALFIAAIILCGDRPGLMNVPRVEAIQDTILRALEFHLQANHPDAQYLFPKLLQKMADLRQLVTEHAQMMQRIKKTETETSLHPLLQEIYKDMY
Chain of Peroxisome proliferator-activated receptor alpha (Homo sapiens) (Q07869 whole entry, looked up): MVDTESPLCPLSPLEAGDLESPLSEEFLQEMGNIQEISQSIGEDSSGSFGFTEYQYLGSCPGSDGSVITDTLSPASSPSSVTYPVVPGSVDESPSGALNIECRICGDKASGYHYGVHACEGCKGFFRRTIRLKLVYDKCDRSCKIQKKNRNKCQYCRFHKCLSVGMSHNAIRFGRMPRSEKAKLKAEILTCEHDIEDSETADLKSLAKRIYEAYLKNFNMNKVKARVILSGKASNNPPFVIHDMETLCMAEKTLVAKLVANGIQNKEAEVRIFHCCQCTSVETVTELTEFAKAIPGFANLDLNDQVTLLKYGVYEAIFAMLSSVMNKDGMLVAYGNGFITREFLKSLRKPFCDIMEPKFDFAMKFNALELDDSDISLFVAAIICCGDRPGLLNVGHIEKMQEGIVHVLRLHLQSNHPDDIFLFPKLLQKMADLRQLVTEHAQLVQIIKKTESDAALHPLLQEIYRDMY

Turning to `CCC[CH2][Sn](=[O])[CH2]CCC`, the results for the activation in [1] and in assay [13] were -3.35% (inactive) and 2.27% (inactive), respectively. In addition, the compound was classed as inactive in [2] and in assay [7]. Further, the max response in assay [3] was 0.661%; in [10] it was -4.07%; in [11], -4.87% (inactive); in assay [14] it was -3.37% (inactive); in assay [16] it was 5.71% (inactive); in assay [17], -6.83% (inactive). In addition, the max response in [19] was 4.58% (inactive). Further, the Potency entry in assay [4], in assay [5], in [6], in assay [8], in assay [9] and in [15] was “inactive” throughout. Also, the Potency result in assay [18] is “inactive”. The activity change % (negative = inhibition) in [12] was -7.82% (inactive).

Regarding `CCOP(=S)(OCC)SCn1c(=O)oc2cc(Cl)ccc21`, the activation in [1] is 0.851% (inactive). The Potency result in assay [4], in assay [6], in [9] and in [18] was “inactive” throughout. Also, the compound was called inactive in [7]. In addition, the activity change % (negative = inhibition) in [12] is -26.9% (inactive). Also, the values for the max response in [14], in [16] and in [17] were -0.132% (inactive), -8.7% (inactive) and -28.2% (inactive), respectively.

For `CC1=C(C(=O)Nc2ccccc2)S(=O)(=O)CCO1`, the activation in assay [1] was -17.4% (inactive); in [20] it was -2.25% (inactive). The Potency result in assay [4] and in assay [18] was “inactive” in each case. Besides, in assay [12], the Potency is 39.8 µM (active). Moreover, the max response in assay [14] was -2.04% (inactive); in assay [16] it was -1.32% (inactive); in assay [17], -49.4% (inactive); in assay [19], -5.83% (inactive).

As to `CNP(=O)(OC)Oc1ccc(C(C)(C)C)cc1Cl` (stereo unspecified), the activation is 0.207% (inactive) in assay [1], 6.28% (inactive) in [13] and 5.81% (inactive) in assay [20]. The result in assay [2] and in assay [7] was inactive. Moreover, the max response in assay [3] was 45%; in [10], 2.01%; in [14], -2.32% (inactive); in assay [16] it was 8.45% (inactive); in assay [19] it was 11.5% (inactive). Moreover, the Potency result in [6], in assay [8], in [9] and in assay [18] was “inactive” in each case.

Consider `CC(C)[C@@H](Nc1ccc(C(F)(F)F)cc1Cl)C(=O)OC(C#N)c1cccc(Oc2ccccc2)c1` (stereo partly specified), for which the activation in assay [1] was -3.97% (inactive); in assay [20], 0.736% (inactive). For the same compound, in assay [7], the result was inactive. For the same compound, the Potency result in assay [9], in assay [15] and in assay [18] was “inactive” throughout. For the same compound, the max response is -1.14% (inactive) in [14], -3.6% (inactive) in [16] and -27.3% (inactive) in [17].

`ClC1=C(Cl)C2(Cl)C3C4OC4C(Cl)C3C1(Cl)C2(Cl)Cl` (stereo unspecified): the call in assay [2] was inactive. The max response in assay [3] is -5.72%; in assay [10], -11.3%; in [11] it was -6.75% (inactive); in assay [16], 0.273% (inactive); in assay [17], -17.2% (inactive). Also, the Potency entry in assay [4], in [5], in [6], in [8], in assay [9] and in assay [15] was “inactive” throughout. For the same compound, the Potency entry in [18] is “inactive”. Moreover, in assay [12], the activity change % (negative = inhibition) was 16.3% (inactive). Further, the activation in [13] was -0.997% (inactive).
